# Screening results: PubChem, National Center for Advancing Translational Sciences (NCATS)
# This is a sample that favours compounds with a hit; in the whole collection about 7.4% have one here.
# Rab9 promoter act: Rab9 promoter activation. actives 2.8% (n = 320,000). Huh7 Rab9 promoter-luciferase reporter, luminescence, 24 h. Potency, µM (highest dose often 9.22 µM), without a hit: top-dose activation, negative = inhibition, actives largely listed as activators; note: % of control where 0% means no effect; nearly all actives have a fitted effect of over 60% in size
#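 Stable Rab9-luc Huh7, 1500 cells/well, 2 h settle; cmpd in DMSO, 24 h, 37 °C/5% CO2; luciferase reagent 10 min RT; luminescence.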
# SMN2 splice enh: increases expression of the SMN2 splice variant; HEK293 SMN2-luciferase splicing reporter, luminescence, 30-36 h; Potency, µM (highest dose often 46.1 µM), for the others: at the highest dose activity change, positive = activation, hits mostly activators; actives 2.8% (n = 210,000); note: % of control where 0% means no effect; nearly all actives have a fitted effect of over 55% in size
#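 HEK293 cells carry an SMN2 minigene-luciferase reporter in which exon 7 inclusion puts luciferase in frame. Cells were seeded at 2000 cells/well, attached for 10-12 hours, then exposed to compounds for 30-36 hours at 37C before ONE-Glo luminescence.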
# NPC1 prom act: activates the NPC1 promoter. AID 485313. Huh7 NPC1 promoter luciferase reporter, 24 h. Potency, µM (titrated, usually from 9.22 µM), for the others: at the top dose activation, actives largely listed as activators. actives 2.4% (n = 320,000); note: % of control where 0% means no effect; nearly all actives have a fitted effect of over 60% in size
#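 Stably transfected Huh7 (NPC1 promoter→luciferase), 1500 cells/well in Opti-MEM + 10% FBS, 2 h settle, then compound 24 h at 37 °C. Luminescence after 10 min with Amplite reagent.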
# FLuc counter: firefly luciferase modulation, counter-screen for miR-21 project. purified FLuc, Km substrates, luminescence inhibition. actives 6.9% (n = 360,000). AID 588342. Potency, µM (highest dose often 57.5 µM), for the others: top-dose activity change, negative = inhibition, hits mostly inhibitors;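 note: plate controls were vehicle for no effect and reference inhibitor for full effect; nearly all actives have a fitted effect of over 55% in size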
# Target sequence (P08659 whole entry, looked up): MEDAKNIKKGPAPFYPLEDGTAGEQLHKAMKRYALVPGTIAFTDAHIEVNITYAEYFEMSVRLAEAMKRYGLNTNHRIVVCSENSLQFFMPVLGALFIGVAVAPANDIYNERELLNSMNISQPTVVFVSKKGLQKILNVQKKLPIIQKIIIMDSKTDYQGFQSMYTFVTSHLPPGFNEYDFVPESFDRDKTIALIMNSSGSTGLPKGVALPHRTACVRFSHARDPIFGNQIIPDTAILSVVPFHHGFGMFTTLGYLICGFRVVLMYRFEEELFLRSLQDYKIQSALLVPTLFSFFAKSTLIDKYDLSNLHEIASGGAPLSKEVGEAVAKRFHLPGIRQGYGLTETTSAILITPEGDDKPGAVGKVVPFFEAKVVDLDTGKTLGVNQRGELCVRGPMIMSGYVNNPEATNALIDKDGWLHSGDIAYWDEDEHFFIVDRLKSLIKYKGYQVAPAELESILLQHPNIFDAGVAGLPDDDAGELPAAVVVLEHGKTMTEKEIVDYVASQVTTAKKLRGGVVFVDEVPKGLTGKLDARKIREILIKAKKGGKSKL
#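 Biochemical qHTS of compounds, final roughly 60 µM downward over six points, against 10 nM purified firefly luciferase using Km concentrations of substrates (10 uM D-luciferin, 10 uM ATP) in Tris acetate pH 7.5 buffer; luminescence output.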
# ELG1 genotox: genotoxicity induction in ELG1-luciferase HEK293T cells | HEK293T ELG1-luciferase reporter, luminescence, 16 h | Potency, µM (series often up to 46 µM), for the others: at the top dose activity change, positive = activation, actives largely listed as activators | actives 1.3% (n = 330,000) | AID 504466; note: % of control where 0% means no effect; nearly all actives have a fitted effect of over 60% in size
#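 Genotoxicity was scored as increased ELG1-luciferase reporter signal, measured by ONE-Glo luminescence (30 min, room temperature). Compound or vehicle exposure of the HEK293T reporter cells lasted 16 hr at 37°C.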
# An asterisk follows results filed as active; ? = inconclusive; nt = not tested or not shown; [ ] = remark or other dose. Calls come from the whole dose curve; as a rule, active = well fitted curve in the direction sought with a large enough effect; inconclusive = small, poorly fitted or top-dose-only effect, or another doubt; inactive = no such curve, though single readings can be large; an effect the other way counts as inactive or inconclusive. Potency is the fitted concentration of half-maximal effect.
SMILES,Rab9 promoter act,SMN2 splice enh,NPC1 prom act,FLuc counter,ELG1 genotox
CCc1ccccc1NC(=O)CN1C(=O)c2ccccc2Sc2ncccc21,nt,nt,nt,-8.0%,nt
CCOC(=O)c1sc(Nc2ccc(F)cc2)nc1C,14.0%,4.5%,1.8%,-1.1%,8.5%
Fc1ccccc1NC(=S)NCCc1ccc(Cl)cc1,?,nt,?,19µM*,?
Clc1ccccc1-c1nnc(-c2ccc3c(c2)OCO3)o1,1.26µM*,5.01µM*,1.41µM*,2.69µM*,-11.3%
O=C(COC(=O)CCCSc1nc2ccccc2[nH]1)Nc1ccc(Cl)cc1,-6.0%,8.9%,-5.0%,19µM*,2.0%
Cc1ccc(OCc2cc(C(=O)NC(C)Cc3cccnc3)no2)cc1C (stereo not drawn),?,nt,?,13.5µM*,15.3%
CCc1ccc(/C=N/NC(=O)Cc2ccc(OC)c(OC)c2)s1,-9.9%,nt,0.4%,-2.5%,-5.8%
Cc1cccc(-c2nc(SCCCOc3ccccc3Cl)n3[nH]c(=O)cc3n2)c1,nt,nt,nt,6.75µM*,nt
COc1ccc(NC(=O)c2cc3ccccc3o2)cc1OC,?,nt,6.9%,15.1µM*,?
Cc1ccc(C(=O)Nc2ccc(N3CCN(C)CC3)cc2)cc1,2.51µM*,nt,2.24µM*,19µM*,?
COC(=O)c1ccccc1NC(=O)Cn1c(=O)n(Cc2ccc(C(=O)NCc3ccc4c(c3)OCO4)cc2)c(=O)c2ccccc21,nt,15.2%,nt,-0.6%,nt
COc1ccccc1C(CNC(=O)c1oc2ccccc2c1C)N1CCCC1 (stereo not drawn),-6.4%,nt,1.0%,23.9µM*,-1.6%
COc1cccc(NC(=O)C2CCCN2C(=O)NC2CCCCC2)c1 (stereo not drawn),0.0%,nt,1.2%,-0.1%,4.8%
COc1cc2[nH]c(=O)n(Cc3ccc(C(=O)N4CCN(c5cccc(C)c5C)CC4)cc3)c(=O)c2cc1OC,nt,2.2%,nt,-5.2%,nt
CCCS(=O)(=O)N1CCC(N2CCN(Cc3ccc(F)cc3)C(=O)C2=O)CC1,nt,nt,nt,0.1%,nt
O=C(NCCc1ccc(Cl)cc1)C1CCN(S(=O)(=O)c2ccc3[nH]ccc3c2)CC1,nt,nt,nt,-0.8%,nt
COC(=O)c1ccc(N=NN2CCOCC2)cc1,?,11.2µM*,?,16.9µM*,?
Nc1ncnc2c1c(I)cn2C1OC(CO)C(O)C1O (stereo not drawn),nt,-90.5%,nt,nt,nt
CN(C)S(=O)(=O)c1ccc(SCC(=O)Nc2ccc3c(c2)OCCO3)nc1,-1.4%,nt,10.9%,21.3µM*,1.2%
CCc1ccccc1NC(=O)c1ccc(-c2csc(C)n2)cc1,?,nt,3.55µM*,?,?
COc1cccc(NC(=O)Nc2ccc3c(c2)nnn3C)c1,?,17.8µM*,?,6.75µM*,10.1%
CCc1ccc(CN(Cc2cn[nH]c2-c2ccc(OC)cc2)C(=O)Nc2ccc(Br)cc2)cc1,nt,nt,nt,-11.0%,nt
COc1ccccc1CNC(=O)c1ccc(CSc2nc3ccncc3n2Cc2ccccc2C)cc1,nt,1.2%,nt,-2.5%,nt
CCOc1ncccc1C(=O)OCC(=O)c1ccccc1Br,0.0%,17.1%,1.4%,13.5µM*,3.7%
CCOc1ccc(C(=O)/C=C/c2cc(OC)c(OC)c(OC)c2)cc1,-15.5%,-57.0%,-7.2%,?,-8.8%
SMILES,Rab9 promoter act,SMN2 splice enh,NPC1 prom act,FLuc counter,ELG1 genotox
Cc1cccc(/C=C(\C(=O)C(=O)O)c2ccc3ccccc3n2)c1,2.24µM*,22.4µM*,2.24µM*,?,14.6µM*
COc1ccc(O)c(C(=O)c2cnn(-c3ccc(Cl)cc3)c2)c1,18.0%,nt,3.6%,16.9µM*,4.3%
CC(C)N(CCNC(=O)c1ccc(OCC2CCCO2)cc1)C(C)C (stereo not drawn),-1.3%,nt,-1.7%,-1.3%,-0.4%
N#Cc1ccc(/C=N/NC(=O)c2cc(-c3cccs3)nc3ccccc23)cc1,-5.8%,6.8%,-15.9%,6.75µM*,1.6%
Cc1ccc(N=c2oc3cc(O)ccc3cc2C(N)=O)cc1,4.47µM*,nt,?,19µM*,-2.1%
C=C(C(=O)C(C)(C)O)C(O)c1ccc([N+](=O)[O-])cc1 (stereo not drawn),nt,-3.7%,nt,nt,nt
Nc1ncnc2c1nc(Br)n2C1O[C@H]2COP(=O)(O)O[C@@H]2C1O (stereo partly drawn),nt,-23.9%,nt,nt,nt
Clc1ccc(C[n+]2csc3ccccc32)cc1,-7.2%,-2.5%,-0.3%,6.75µM*,0.4%
CCOC(=O)c1cc(S(=O)(=O)N2CCN(c3ccc(C(C)=O)cc3)CC2)[nH]n1,nt,nt,nt,-15.7%,nt
C=Cc1ccc(Cn2c(=O)cc(C)c3c(C)nn(C)c32)cc1,nt,nt,nt,-1.3%,nt
CCOc1ccc(-c2cn(-c3ccc(OC)cc3)c(SC)n2)cc1,3.98µM*,11.2µM*,?,5.36µM*,?
Cc1ccc(-c2nc3ccccc3o2)cc1NC(=O)c1ccc2c(c1)OCO2,-3.6%,nt,?,?,7.31µM*
C/C(=N/NS(=O)(=O)c1ccccc1)c1ccc(Cl)cc1,-3.2%,-15.8%,0.0%,1.8%,-2.7%
CC(C)=CCC/C(C)=C/CC/C(C)=C/CSCC(=O)O,nt,-6.7%,nt,nt,nt
Cc1ccc2c(CN3CCC(C)CC3)cc(=O)oc2c1,1.78µM*,14.1µM*,3.55µM*,7.57µM*,4.61µM*
CCOc1ccc(C(=O)N2CCN(Cc3cc(=O)n4nc(-c5ccccc5Cl)sc4n3)CC2)cc1,nt,nt,nt,-8.2%,nt
COc1cccc(NC(=O)CCC(=O)Nc2cccc(OC)c2)c1,6.2%,-14.3%,1.9%,-0.6%,2.3%
CCN(C(=O)c1nn(-c2ccc(C)cc2)c(=O)c2c1c1ccccc1n2C)c1ccc(F)cc1,nt,0.1%,nt,-0.9%,nt
COc1cccc(CNC(=O)c2cccc(Br)c2)c1,0.1%,-4.1%,9.2%,-10.6%,0.3%
Cc1c(NC(=O)c2cccs2)cccc1NC(=O)c1cccs1,-3.0%,nt,4.8%,-5.5%,1.1%
Cc1nc2sc(-c3ccccc3)nn2c(=O)c1Br,2.24µM*,5.62µM*,3.16µM*,8.49µM*,?
c1ccc(C(c2ccccc2)c2nc(-c3cccnc3)no2)cc1,0.4%,nt,-6.8%,0.1%,1.6%
Cc1ccc(Nc2nc3nonc3[nH]c2=O)cc1Cl,2.2%,-73.6%,9.2%,21.3µM*,-16.0%
COCCOC(=O)CSc1ncccc1-c1nc2cc(C)c(C)cc2[nH]1,3.55µM*,15.8µM*,?,2.13µM*,?
CCN(CC)c1ccc(/C=N/Nc2ccccc2)c(O)c1,14.8%,5.0%,10.9%,21.3µM*,8.2%
SMILES,Rab9 promoter act,SMN2 splice enh,NPC1 prom act,FLuc counter,ELG1 genotox
CC(C)Oc1cccc(C(=O)NC(=S)Nc2ccccc2)c1,3.16µM*,11.2µM*,?,2.39µM*,?
CC1(C)C=C(c2ccc(C(=O)O)s2)CC(C)(C)N1,-1.9%,0.4%,1.4%,-0.7%,0.6%
COc1ccc(NC(=O)c2csc(Cc3ccccc3)n2)cc1,?,-15.3%,25.7%,6.75µM*,?
COc1ccccc1NC(=O)c1cc(-c2ccc(C)o2)nc2ccccc12,13.4%,nt,-1.3%,7.57µM*,-0.9%
O=C(OCc1nnc(-c2ccccc2)o1)c1cc(S(=O)(=O)N2CCOCC2)c(Cl)cc1Cl,6.8%,?,-3.8%,-1.8%,18.4µM*
CS(=O)(=O)N1CCC[C@@]2(CCN(C(=O)Nc3cccc(C#N)c3)C2)C1,nt,-6.9%,nt,nt,nt
Cc1sc(NC(=O)c2ccc(Br)s2)c(C(N)=O)c1C,?,10µM*,?,1.69µM*,?
Cc1cc2ncn(C(=O)c3ccc4c(c3)OCO4)c2cc1C,7.8%,-14.4%,-13.2%,?,3.5%
